Assay results: PubChem BioAssay (NCATS)
Results filed as inconclusive are left out. Values without a mark were called inactive. Calls come from the whole dose curve.

experiment: Cell Viability - MRC5 (AID 434); conditions: MRC5 lung fibroblast viability, qHTS;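 note: potency reflects cytotoxicity seen as loss of intracellular ATP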
Source text: NIH Chemical Genomics Center [NCGC]
NIH Molecular Libraries Screening Centers Network [MLSCN]
National Institutes of Environmental Health Sciences [NIEHS]
National Toxicology Program [NTP]
We have developed a 1536-well cell-based assay for quantitative high throughput screening (qHTS) against a number of cell lines to determine in vitro cytotoxicity of small molecules. This particular assay uses the MRC5 cell line which is derived from normal human lung fibroblasts.
NCGC Assay Protocol Summary:
The CellTiter-Glo luminescent cell viability assay (Promega) is a homogeneous method to measure the number of viable cells in culture. The end point readout of this assay is based on quantitation of intracellular ATP, an indicator of metabolic activity, using the luciferase reaction. Luciferase catalyzes the oxidation of beetle Luciferin to oxyluciferin and light in the presence of ATP. The luminescent signal is proportional to amount of ATP present.
Using the CellTiter-Glo luminescent cell viability assay, the amount of cellular ATP was measured in the MRC5 cell line with complete culture medium following compound treatment for 40 hours. The assay was performed in opaque white Kalypsys 1536-well plates. In the screen, tamoxifen and doxorubicin were used as positive controls. Library compounds were measured for their ability to cause acute toxicity in the cell line, as reflected by a decrease in intracellular ATP levels, in a concentration-dependent manner. Data were normalized to the controls for basal activity (DMSO only) and 100% inhibition (100 uM tamoxifen). AC50 values were determined from concentration-response data modeled with the standard Hill equation.
qHTS protocol for CellTiter Glo MRC5 cellular assay
[Step] [Parameter] [Value] [Description]
1. Reagent; 5 uL; 1500 MRC5 cells/well
2. Time; 5 hr; 37 °C incubation
4. Controls; 23 nL; Tamoxifen 0.34 uM to 100 uM & Doxorubicin 0.02 nM to 100 uM
5. Time; 40 hr; 37 °C incubation
6. Reagent; 5 uL; CellTiter Glo reagent
7. Time; 20 min; Room Temperature
8. Detection; Luminescence; Viewlux plate reader
Keywords: cell viability, cytotoxicity, MRC5 cell line, luminescence, NTPHTS, NTPHTS_NCGC, NIEHS, EPA, DSSTox, MLSMR, MLSCN, NIH Roadmap, qHTS, NCGC
Potency is the fitted concentration of half-maximal effect.

**Q.** Which Potency does the source give for `C[C@]12C/C(=C/O)C(=O)C[C@@H]1CC[C@@H]1[C@@H]2CC[C@@]2(C)[C@H]1CC[C@]2(C)O` here?
**A.** The Potency was > 92 µM.

**Q.** For `NCC(O)c1ccc(O)cc1` (stereo not given), which Potency is on record?
**A.** The Potency was > 92 µM.

**Q.** Which Potency does the source give for `CNCC(O)c1ccc(O)cc1` (stereo not given) here?
**A.** The Potency was > 92 µM.

**Q.** With `CCOP(=S)(OCC)Oc1cc(C)nc(C(C)C)n1` as the molecule, how does the Potency read?
**A.** The Potency was > 92 µM.

**Q.** For `Oc1cccc2cccnc12`, which Potency is on record?
**A.** The Potency was > 92 µM.

**Q.** Which Potency does the source give for `c1ccc2c(c1)Nc1ccccc1S2` here?
**A.** Its Potency is > 92 µM.

**Q.** Which Potency does the source give for `CCCC(C)(COC(N)=O)COC(=O)NC(C)C` (stereo not given) here?
**A.** The Potency was > 92 µM.

**Q.** Which Potency does the source give for `Oc1ccccc1-c1ccccc1` here?
**A.** Its Potency is > 92 µM.

**Q.** Which Potency does the source give for `OCCOc1ccccc1` here?
**A.** The Potency was > 92 µM.

**Q.** For `Clc1ccc(COC(Cn2ccnc2)c2ccc(Cl)cc2Cl)cc1` (stereo not given), which Potency is on record?
**A.** The Potency was 95 µM.
